Laboratory results published in PubChem BioAssay AID686979 (National Center for Advancing Translational Sciences (NCATS), 2013).
In all, about 420,000 compounds went through this assay and about 50,000 (12%) were called active. Another 26% or so got no clear call; they are omitted. Only a selection was taken, and actives are over-represented in it overall. Unmarked numbers belong to inactive results. Calls follow the shape of the dose curve; as a rule, active = well fitted inhibition curve with a large enough effect; inconclusive = small, poorly fitted or top-dose-only effect; inactive = flat fitted curve, though single readings scatter.

experiment: qHTS for Inhibitors of human tyrosyl-DNA phosphodiesterase 1 (TDP1): qHTS in cells in presence of CPT; conditions: chicken DT40 Tdp1-/-;hTDP1 cells + 20 nM CPT, ATP luminescence, 48 h; series mostly up to 46.2 µM; activity change, negative = growth inhibition: at the top concentration; also: nearly all actives have a fitted effect of over 55% in size
In short: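 Chicken DT40 Tdp1-/- cells complemented with human TDP1, 400 cells/well, exposed to compounds plus 20 nM camptothecin for at least 48 h at 37 C; viability read as ATP content by CellTiter-Glo luminescence.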
% is scaled to controls: 0 for no effect and ±100 for the full control effect; potency is read from the fitted curve at half-maximal effect.

Compound | activity change, negative = growth inhibition | Potency
COc1ccccc1CNc1ncncc1-c1cccnc1 | -13.3% | –
O=c1[nH]c(CSc2ncc(-c3ccc(F)cc3)n2Cc2ccco2)nc2ccccc12 | – | 18.4 µM (active)
CCNC(=O)c1cnn(-c2ccccc2)c1-c1ccccc1 | -25.6% | –
O=c1cc(-c2ccccc2)[nH]c2cc(F)ccc12 | – | 0.92 µM (active)
COc1ccccc1C(c1nnnn1C(C)(C)C)N1CCN(Cc2ccccc2)CC1 (centres undefined) | -25.9% | –
O=C(COc1ccccc1Cl)Nc1ccccc1C(=O)NC1CC1 | – | 23.1 µM (active)
Cc1c(C(=O)O)nnn1-c1nonc1N | 4.76% | –
C/C(=N\Nc1nc(Nc2ccccc2)nc(N2CCOCC2)n1)c1cccs1 | – | 23.1 µM (active)
COc1ccc(-n2c(SCC(=O)Nc3ccc(Cl)c(C)c3)nc3n[nH]c(C)c3c2=N)cc1 | – | 13 µM (active)
CCN(CC)S(=O)(=O)c1ccc2c(c1)nc(CN(C)C(=O)Nc1ccc(Cl)cc1)n2C | – | 18.4 µM (active)
CCCCc1ccc(S(N)(=O)=O)cc1 | 0.496% | –
COc1ccc(NC(=O)c2cc(-c3ccc(C)o3)nc3ccccc23)cc1 | -27.5% | –
CCOn1c(SC(C)C)nc2ccccc2c1=O | -7.27% | –
CC1=C(C(=O)Nc2ccccc2)C(c2ccc(C)cc2)n2nc(SCc3ccccc3C)nc2N1 (centres undefined) | 3.41% | –
Cc1ccnc(NC(=O)CCNS(=O)(=O)c2ccc(C)c(C)c2)c1 | 13% | –
Cc1ccc(-c2ccc(/C=N/NC(=O)CN3CCOCC3)o2)cc1[N+](=O)[O-] | – | 23.1 µM (active)
CCOC(=O)c1c(CN(C)C)n(-c2ccccc2)c2cc(Br)c(O)cc12 | -18.9% | –
CCCC[C@H]1COCCS(=O)(=O)N1Cc1cccc(Cl)c1 | 0.0482% | –
COc1ccc(-c2c(-c3ccc(OC)cc3O)nc(C)nc2C(F)(F)F)cc1 | -21.2% | –
Cc1ccc(S(=O)(=O)Nc2nc3ccccc3s2)cc1[N+](=O)[O-] | 5.53% | –
COc1ccc(N(CC(=O)N/N=C/c2cccc3c2OCCO3)S(=O)(=O)c2ccc(NC(C)=O)cc2)cc1 | 1.44% | –
CCC1CCCCN1CCCNC(=O)C1CCC(Cn2c(=O)[nH]c3ccccc3c2=O)CC1 (centres undefined) | -20.6% | –

Compound | activity change, negative = growth inhibition | Potency
O=C(CCCn1c(=O)[nH]c2cc(Cl)ccc2c1=O)NCCN1CCN(c2ccccc2)CC1 | – | 23.1 µM (active)
CCCCNC(=O)c1nc(C2CCN(S(=O)(=O)c3ccc(F)c(F)c3)CC2)oc1-c1cccc(C(F)(F)F)c1 | 1.62% | –
O=C(OCCN1CCOCC1)C1(c2ccccc2)CCCCC1 | – | inactive
CCn1cc(NC(=O)Nc2ccc(OC)c(OC)c2)c(C(N)=O)n1 | 11.3% | –
CC(=O)N1CCC2(CCCN(Cc3ccccc3)C2)CC1 | 10.1% | –
O=C(NC(=S)NC1CCS(=O)(=O)C1)c1cccc([N+](=O)[O-])c1 (centres undefined) | -1.95% | –
O=C(NC1CCN(S(=O)(=O)c2ccc(F)cc2)CC1)c1ccccc1 | 22.4% | –
CC(C)n1c(-c2ccncc2)n[nH]c1=S | 5.83% | –
Cc1ccc(S(=O)(=O)n2nc(OC(=O)C(C)(C)C)cc2N)cc1 | 5.36% | –
CCCCn1c(N)c(N(CC(C)C)C(=O)c2ccc(Br)o2)c(=O)[nH]c1=O | -20% | –
CCn1cc(C(=O)NCCO)c(=O)c2cc(F)c(N3CCN(C)CC3)cc21 | -4.68% | –
O=C(N/N=C/c1ccc(O)c2ccccc12)c1cccnc1 | -13.9% | –
Cc1c(-c2cccc(NC(=O)C(C)(C)C)c2)nc2ncccn12 | -4.57% | –
CCN(CC)CCCNC(=S)N(CCO)Cc1cc2cc3c(cc2[nH]c1=O)OCO3 | -8.99% | –
CC(C)(C)NC(=O)Cn1c(SCC(=O)Nc2nccs2)nc2ccccc21 | -11.2% | –
CCOc1ccc(N(Cc2ccccc2)C(=O)c2nc(S(C)(=O)=O)ncc2Cl)cc1 | – | 0.58 µM (active)
S=c1[nH]c(-c2cccs2)cn1-c1ccccc1 | -5.38% | –
COc1cccc(NC(=S)N(Cc2ccc(C)cc2)Cc2ccccn2)c1 | -11.2% | –
CC(NC(=O)c1ccco1)C(=O)Nc1nc(-c2ccccn2)cs1 (centres undefined) | – | 5.8 µM (active)
COc1ccc(NC(=O)CSc2nncc(=O)n2N)cc1OC | 5.56% | –
Cc1ccccc1C(=O)NC(=S)Nc1ccc(N2CCN(C(=O)c3ccccc3)CC2)cc1 | – | 10.3 µM (active)
Nn1cnnc1N/N=C/c1cc([N+](=O)[O-])c(Cl)cc1Cl | 1.95% | –

Compound | activity change, negative = growth inhibition | Potency
CN1C=CC=C/C1=C1\SC(=S)N(Cc2ccccc2)C1=O | -9.03% | –
COc1ccc(-c2noc(CCC(=O)N(C)c3ccccc3C)n2)cc1 | -22.6% | –
Cc1cc(OC(C)C(=O)Nc2ccc(S(=O)(=O)Nc3onc(C)c3C)cc2)cc(C)c1Cl (centres undefined) | 5.33% | –
COc1ccc(CCn2c3c(c(=O)[nH]c2=S)CN(C(C)C)CN3)cc1OC | -13% | –
CC1CC(C)CN(S(=O)(=O)c2ccc(C(=O)NN3CCOCC3)cc2)C1 (centres undefined) | -4.85% | –
COCCNc1nnc(SCC(=O)NNC(=O)c2ccco2)s1 | -0.281% | –
CCOc1ccc(C(=O)Nc2ccc(S(=O)(=O)NCC3CCCO3)cc2)cc1OCC (centres undefined) | -12.9% | –
O=C1NC(c2cccc(Cl)c2)Nc2ccccc21 (centres undefined) | – | 13 µM (active)
CCn1c(SCC(=O)NC2=NCCS2)nnc1C(C)NC(=O)c1ccccc1F (centres undefined) | 6.99% | –
COc1ccc(-c2oc3ncnc(NCCCO)c3c2-c2ccc(OC)cc2)cc1 | – | 20.6 µM (active)
CC[C@@H]1CCCCc2ccccc2[C@@H](C(=O)C[C@H](O)CC(C)=O)OC1=O | -10.9% | –
O=C(Nc1cccc2cccnc12)c1cccc2c(Br)cccc12 | -12.4% | –
O=C(CN1CCOCC1)N1CCCc2c1c(=O)oc1ccc(OCc3ccccc3)cc21 | – | 18.4 µM (active)
Cn1c(=O)c2c(nc(SCC(=O)Nc3ccc(F)cc3)n2Cc2ccccc2)n(C)c1=O | – | 4.61 µM (active)
C=CCn1cc(Cl)cc(C(=O)Nc2ccccc2)c1=O | 17.1% | –
Cc1ccc(CC2CC(=O)N(c3cc(C)ccc3C)C2=O)cc1 (centres undefined) | 2.68% | –
O=C(Cc1cc(=O)[nH][nH]1)N/N=C/c1ccccc1[N+](=O)[O-] | -0.646% | –
COc1ccc(CNC(=O)c2cc3c(=O)[nH]c4ccccc4c3s2)cc1 | -18.7% | –
COCCN(CC(=O)Nc1ccccc1C)S(=O)(=O)c1ccc(S(=O)(=O)N2CCCC2)cc1 | -16.1% | –
O=S(=O)(NCCc1ccccn1)c1cc(Cl)cc(Cl)c1O | 0.802% | –
